Source: PubChem BioAssay
In the library only some 10% were active in any assay of this set; here they are far more common.
PNC assembly inh – High Content Assay for Compounds that inhibit the Assembly of the Perinucleolar Compartment; PC3M PTB-GFP, PNC prevalence imaging, 16 h; active compounds read low; activity change (PNC), negative = inhibition, % at 10 µM; 140,000 tested, 3.1% active;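 active = readout at or below -70, meaning at least 70% loss of cells showing the perinucleolar compartment, a nuclear body marking cancer cells; inconclusive = readout between -30 and a set limit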
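Read-out is percentage of cells bearing a perinucleolar compartment, from automated 20x imaging of fixed, Hoechst-stained PC3M PTB-GFP cells. Cells were seeded 4 h, then exposed 16 h to compound (23 nl of library stock) in duplicate plates.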
ALOX12 inhib – qHTS Assay for Inhibitors of 12-hLO (12-human lipoxygenase); purified 12-hLO, xylenol orange hydroperoxide absorbance; Potency, µM (doses to about 57.1 µM), usual class: inhibitors; 150,000 tested, 0.12% active; AID 1452, 2008; active = well fitted inhibition curve with a large enough effect; inconclusive = small, poorly fitted or top-dose-only effect; note: nearly all actives have a fitted effect of over 55% in size
Target sequence (P18054 whole entry, looked up): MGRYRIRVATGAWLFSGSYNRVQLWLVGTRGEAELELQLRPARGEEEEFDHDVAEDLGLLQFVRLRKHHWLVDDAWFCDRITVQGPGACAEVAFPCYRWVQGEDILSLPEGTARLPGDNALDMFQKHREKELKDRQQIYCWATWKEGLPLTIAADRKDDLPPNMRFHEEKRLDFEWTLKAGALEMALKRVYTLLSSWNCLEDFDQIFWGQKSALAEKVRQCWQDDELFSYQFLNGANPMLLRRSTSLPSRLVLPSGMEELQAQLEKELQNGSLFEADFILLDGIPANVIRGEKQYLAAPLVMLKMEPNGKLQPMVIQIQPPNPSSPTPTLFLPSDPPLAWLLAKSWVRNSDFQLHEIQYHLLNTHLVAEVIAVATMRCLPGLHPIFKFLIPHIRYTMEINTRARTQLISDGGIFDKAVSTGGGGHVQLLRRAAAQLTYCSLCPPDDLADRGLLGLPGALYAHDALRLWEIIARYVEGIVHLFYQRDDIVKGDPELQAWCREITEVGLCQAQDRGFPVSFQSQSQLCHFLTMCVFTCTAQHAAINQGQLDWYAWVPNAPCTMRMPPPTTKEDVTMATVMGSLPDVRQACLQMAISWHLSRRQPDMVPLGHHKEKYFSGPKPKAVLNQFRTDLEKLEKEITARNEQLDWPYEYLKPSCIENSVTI
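Xylenol orange chromogenic assay: hydroperoxide from 12hLO oxidises Fe(II), giving red-shifted Fe(III)-XO absorbance. Conditions: 150 nM enzyme, 40 uM arachidonic acid, 25 mM Hepes pH 7.0, 0.01% Triton X-100, 30 min, room temperature.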
Lamin A splicing – qHTS Assay for Modulators of Lamin A Splicing; HeLa LMNA splicing GFP/RFP minigene ratio, 48 h; Potency, µM (top dose mostly 46.1 µM), actives largely listed as inhibitors; 200,000 tested, 0.01% active; active = well fitted inhibition curve with a large enough effect in the signal ratio, with a control signal flat, not every such curve was filed as active; inconclusive = small, poorly fitted or top-dose-only effect, or effect the other way, or a change in a side signal; the % refers to the signal ratio
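S3 HeLa cells stably expressing lamin A-EGFP splicing minigene plus DsRed2, 600 cells/well, 48 h compound exposure at 37C. Laser-scanning cytometry; analysed as GFP (500-530 nm)/RFP (575-640 nm) total intensity ratio; 0.5% DMSO vehicle.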
ALDH1A1 inh – qHTS Assay for Inhibitors of Aldehyde Dehydrogenase 1 (ALDH1A1). 220,000 tested, 7.3% active. Potency, µM (doses to about 75.3 µM), most hits filed as inhibitors. Aldehyde dehydrogenase 1A1 (Homo sapiens), P00352. AID 1030, 2008. Purified ALDH1A1, NADH fluorescence, propionaldehyde substrate
HPGD block – qHTS Assay for Inhibitors of HPGD (15-Hydroxyprostaglandin Dehydrogenase) | 15-hydroxyprostaglandin dehydrogenase [NAD(+)] (Homo sapiens), P15428 | purified HPGD, NADH fluorescence kinetic, PGE2 substrate | Potency, µM, actives largely listed as inhibitors | 150,000 tested, 4.3% active | AID 894, 2007
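NADH formation kinetics: reaction with 30 uM PGE2 and 1 mM NAD+ (final), 20 nM enzyme, Tris-HCl pH 8 with Tween 20, after 15 min compound preincubation at room temperature. Fluorescence change, last versus first of five reads.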
Hits are given with their value; [ ] = another dose, or the depositor's remark. Unless noted, calls come from the whole dose curve; as a rule, active = well fitted inhibition curve with a large enough effect (not every such curve was filed as active); inconclusive = small, poorly fitted or top-dose-only effect, or another doubt; inactive = no such curve, though single readings can be large or run the other way.

COc1ccc(OC)c(NC(=O)CS(=O)(=O)c2ccccc2)c1 was read as PNC assembly inh inactive, ALOX12 inhib inactive, Lamin A splicing inactive, ALDH1A1 inh inconclusive and HPGD block inactive.
For COCCNC(=S)Nc1cccc2cnccc12 the results were Lamin A splicing inactive and ALDH1A1 inh inactive.
Cc1n[nH]c(=O)nc1NCC1CCCO1 (configuration not stated) was read as PNC assembly inh inactive, ALOX12 inhib inactive, Lamin A splicing inactive, ALDH1A1 inh inconclusive and HPGD block 28µM.
CCOCCCNC(=S)Nc1ccc(S(N)(=O)=O)cc1 was read as PNC assembly inh inactive, ALOX12 inhib inactive, Lamin A splicing inactive, ALDH1A1 inh inactive and HPGD block 14µM.
`CCc1ccc(N(C(=O)c2csnn2)C(C(=O)NCc2ccccc2)c2ccco2)cc1` (configuration not stated) gave PNC assembly inh inactive, ALOX12 inhib inactive, Lamin A splicing inactive, ALDH1A1 inh 7.9µM and HPGD block inactive.
`CO[C@H]1COC(=O)C/C=C\[C@@H](C)COC(=O)[C@@H](OCc2ccccc2)/C=C\[C@@H]1C` gave ALDH1A1 inh inactive[13.5 µM].
For Cn1c(=O)c2c(nc(CN3CCC(C(N)=O)CC3)n2Cc2c(F)cccc2Cl)n(C)c1=O the results were PNC assembly inh inactive, ALOX12 inhib inactive, Lamin A splicing inactive, ALDH1A1 inh inconclusive and HPGD block inactive.
Screening N#Cc1cccc(-c2cncnc2-n2ccnc2)c1 returned ALOX12 inhib inactive, Lamin A splicing inactive, ALDH1A1 inh inactive and HPGD block inactive.
For COc1ccc(NC(=O)C2CCCN(S(=O)(=O)c3ccc4c(c3)CCCC(=O)N4)C2)c(OC)c1 (configuration not stated) the results were Lamin A splicing inactive.
For COc1ccc(S(=O)(=O)n2ccc(C(C)Oc3ccc(-c4ccccc4)c(F)c3)n2)cc1 (configuration not stated) the results were PNC assembly inh inconclusive, ALOX12 inhib inactive, Lamin A splicing inconclusive, ALDH1A1 inh inactive and HPGD block inactive.
`Cn1c(=O)c2c(nc(CN3CCN(C(=O)c4ccco4)CC3)n2Cc2ccccc2F)n(C)c1=O` gave PNC assembly inh inactive, ALOX12 inhib inactive, Lamin A splicing inactive, ALDH1A1 inh 13µM and HPGD block inactive.
For CCCn1cnc2c(sc3nc4c(cc32)CSC(C)(C)C4)c1=O the results were PNC assembly inh inconclusive, ALOX12 inhib inactive, Lamin A splicing inactive, ALDH1A1 inh 0.56µM and HPGD block inactive.
`Cc1ccc(C(=O)OCC(=O)Nc2ccc(N(C)C)cc2)cc1NC(=O)c1ccco1` gave PNC assembly inh inconclusive, ALOX12 inhib inactive, Lamin A splicing inactive, ALDH1A1 inh 12µM and HPGD block inactive.
Screening O=C(OCC(=O)N1CCc2ccccc21)C1=COCCO1 returned PNC assembly inh inconclusive, ALOX12 inhib inactive, Lamin A splicing inactive, ALDH1A1 inh 14µM and HPGD block inactive.
`O=C1C(N2CCOCC2)=C(n2nnc3ccccc32)C(=O)c2ccccc21` gave PNC assembly inh inactive, ALOX12 inhib inactive, Lamin A splicing inconclusive, ALDH1A1 inh 1.3µM and HPGD block inconclusive.
O=C(c1oc2ccccc2c1CSCc1ccccc1)N1CCN(c2ncccn2)CC1 was read as PNC assembly inh inactive, ALOX12 inhib inactive, Lamin A splicing inconclusive, ALDH1A1 inh 13µM and HPGD block inactive.
Screening Cc1ccc(-n2ncc(C(=O)NCCCN3CCCCC3)c2C2CCN(C(=O)OC(C)(C)C)CC2)cc1 returned Lamin A splicing inactive.
Screening Cc1cc(NC(=O)CC(C)(C)C)nc2c1c(=O)oc1ccccc12 returned PNC assembly inh -119, ALOX12 inhib inactive, Lamin A splicing inactive, ALDH1A1 inh inconclusive and HPGD block inactive.
CCCCNC(=O)C1CCC(Cn2c(=O)c3sccc3n(CC(=O)N3CCCC3)c2=O)CC1 (configuration not stated) was read as Lamin A splicing inactive.
Cc1nc(NCCO)c2nc(-c3ccccc3)n(CCCN(C)C)c2n1 was read as ALOX12 inhib inactive, ALDH1A1 inh inconclusive and HPGD block inconclusive.
